Results filed as inconclusive are left out. The source made the active and inactive calls. Unless noted, no rule for the calls is given here.
Columns and labels:
[1] = target: ATP-dependent translocase ABCB1 (Homo sapiens) (UniProt P08183); assay: P-glycoprotein substrate transport blockade – cell-based (AID 377; in the data active = fluorescence slope change above about 50%); details: MDR1-expressing cells, fluorescent substrate accumulation slope; stronger effect = higher value; concentration not given here
[2] = compounds altering circadian rhythm period length – cell-based, LOPAC library, luminescence reporter (AID 2774); details: circadian reporter cells, at 7 µM, actives lie on both sides;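 also: values are relative to mean of DMSO wells on each plate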
[3] = system: Hepatitis C virus NS3 helicase; assay: blockers of NS3h binding to ssDNA – biochemical, fluorescence polarization, LOPAC1280 library, primary screen (AID 687035; in the data active = inhibition above about 37%); details: Purified HCV NS3 helicase, Cy5-dT15 ssDNA binding fluorescence polarization; stronger effect = higher value; concentration not given here
[4] = compounds altering Cy5-DNA-NS3h complex signal – biochemical, LOPAC1280, artefact control for HCV NS3 helicase inhibitor project (AID 687037); details: Cy5-DNA-NS3h complex fluorescence interference counterscreen
[5] = system: Neuropilin-2 / VEGF-C interaction (human); assay: small molecules blocking Neuropilin-2/VEGF-C interaction – biochemical, microplate binding format, z-score (AID 743281); details: microplate NRP2/VEGF-C binding assay; stronger effect = lower value
[6] = viability loss in pontine glioma line – cell-based, JHH-DIPG-1, MIPE4.0, CellTiter-Glo, qHTS, dose response (AID 1347062; cut-off not given, nearly all actives have AC50 up to about 27 µM;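 as to AC50: cells exposed to compound for two days before readout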); details: JHH-DIPG-1 viability, CellTiter-Glo ATP luminescence
[7] = viability loss in pontine glioma line – cell-based, SU-DIPG-XXV, MIPE5.0, CellTiter-Glo, qHTS, dose response (AID 1347065; cut-off not given, nearly all actives have AC50 up to about 26 µM;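 also: cells exposed to compound for 48 hours before ATP readout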); details: CellTiter-Glo ATP luminescence
[8] = growth inhibition of DIPG cells – cell-based, MIPE4.0 library, CellTiter-Glo luminescence, qHTS (AID 1347066; cut-off not given, nearly all actives have AC50 up to about 30 µM;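 also: cells exposed to compound for 48 hours before readout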); details: SU-DIPG-VI viability, CellTiter-Glo ATP luminescence
[9] = growth inhibition of DIPG cells – cell-based, MIPE5.0 library, qHTS (AID 1347068; cut-off not given, nearly all actives have IC50 up to about 30 µM;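 as to IC50: cells exposed to compound for 48 hours before viability readout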); details: SU-DIPG-XXV viability
[10] = blockers of cellular phospholipid synthesis – cell-based, LOPAC library, screen 4, primary screen (AID 1347384); details: animal cells, phospholipid biosynthesis inhibition screen; at 10 µM
[11] = viability loss in pontine glioma line – cell-based, SU-DIPG-XVII, MIPE5.0, CellTiter-Glo, qHTS, dose response (AID 1347060; cut-off not given, nearly all actives have AC50 up to about 26 µM;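 as to AC50: cells exposed to compound for 48 hours before viability readout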); details: CellTiter-Glo ATP luminescence
[12] = viability loss in pontine glioma line – cell-based, SU-DIPG-XIII, MIPE4.0, CellTiter-Glo, qHTS, dose response (AID 1347061; cut-off not given, nearly all actives have AC50 up to about 37 µM;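 also: cells exposed to compound for 48 hours before readout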); details: CellTiter-Glo ATP luminescence
[13] = viability loss in pontine glioma line – cell-based, SU-DIPG-IV, MIPE4.0, CellTiter-Glo, qHTS, dose response (AID 1347063; cut-off not given, nearly all actives have AC50 up to about 30 µM;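 also: compound exposure lasted 48 hours before the viability readout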); details: CellTiter-Glo ATP luminescence
[14] = JHH-DIPG-1 glioma cell viability, MIPE5.0 library, CellTiter-Glo luminescence, qHTS (AID 1347067; cut-off not given, nearly all actives have AC50 up to about 26 µM;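 also: cells exposed to compound for 48 hours before readout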); details: JHH-DIPG-1 glioma viability, CellTiter-Glo ATP luminescence
[15] = viability loss in pontine glioma line – cell-based, SU-DIPG-XIII, MIPE5.0, CellTiter-Glo, qHTS, dose response (AID 1347064; cut-off not given, nearly all actives have AC50 up to about 23 µM;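 as to AC50: cells exposed to compound for 48 hours before the viability read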); details: CellTiter-Glo ATP luminescence
[16] = GFP-Q80 aggregate reduction, neuronal-like cells, cell-based, NGF-treated PC12, GFPQ80 (AID 1614); details: PC12 NGF-treated GFP-polyQ80 inclusion reduction;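 also: lower means fewer inclusions and 0 means no inclusions at all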

Sequence of ATP-dependent translocase ABCB1 (Homo sapiens) (P08183 whole entry, looked up): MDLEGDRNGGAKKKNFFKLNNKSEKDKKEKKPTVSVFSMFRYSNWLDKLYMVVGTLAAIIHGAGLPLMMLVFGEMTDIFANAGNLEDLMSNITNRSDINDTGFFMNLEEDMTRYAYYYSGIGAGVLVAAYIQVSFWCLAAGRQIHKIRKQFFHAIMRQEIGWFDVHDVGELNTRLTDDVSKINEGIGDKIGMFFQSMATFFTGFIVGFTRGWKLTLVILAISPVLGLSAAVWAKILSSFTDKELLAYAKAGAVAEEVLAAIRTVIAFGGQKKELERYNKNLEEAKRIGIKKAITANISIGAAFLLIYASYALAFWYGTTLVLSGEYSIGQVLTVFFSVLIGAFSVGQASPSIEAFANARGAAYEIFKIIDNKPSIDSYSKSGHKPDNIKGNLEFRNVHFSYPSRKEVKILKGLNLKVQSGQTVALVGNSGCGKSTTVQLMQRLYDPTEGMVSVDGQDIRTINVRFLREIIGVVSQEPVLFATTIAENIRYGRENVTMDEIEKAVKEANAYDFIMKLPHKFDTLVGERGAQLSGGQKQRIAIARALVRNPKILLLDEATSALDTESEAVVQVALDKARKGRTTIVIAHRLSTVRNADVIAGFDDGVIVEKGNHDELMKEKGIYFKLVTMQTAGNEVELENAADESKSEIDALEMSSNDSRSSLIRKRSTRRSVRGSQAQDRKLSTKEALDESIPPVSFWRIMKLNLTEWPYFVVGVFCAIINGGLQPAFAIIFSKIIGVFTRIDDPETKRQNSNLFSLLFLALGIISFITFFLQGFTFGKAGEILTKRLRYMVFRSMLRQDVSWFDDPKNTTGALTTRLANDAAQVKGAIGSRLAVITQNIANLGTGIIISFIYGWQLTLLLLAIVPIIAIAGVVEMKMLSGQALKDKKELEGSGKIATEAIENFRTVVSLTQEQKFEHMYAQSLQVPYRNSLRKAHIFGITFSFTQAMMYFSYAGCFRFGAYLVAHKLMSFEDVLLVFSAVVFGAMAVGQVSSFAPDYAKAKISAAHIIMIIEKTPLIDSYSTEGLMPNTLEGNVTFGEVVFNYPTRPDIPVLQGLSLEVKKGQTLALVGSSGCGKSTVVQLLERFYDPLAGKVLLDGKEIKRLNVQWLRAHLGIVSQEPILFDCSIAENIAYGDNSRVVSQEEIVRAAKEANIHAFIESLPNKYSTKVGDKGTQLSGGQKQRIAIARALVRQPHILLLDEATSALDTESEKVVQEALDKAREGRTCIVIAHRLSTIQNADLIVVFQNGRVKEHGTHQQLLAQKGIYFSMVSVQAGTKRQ

CNCCCC12CCC(c3ccccc31)c1ccccc12
inactive: period change [2] 2.03 h | inhibition [3] -6% | fluorescence ratio (interference) [4] 0.9 | z-score [5] -0.344 | outcome [8] | outcome [9] | outcome [10]
active: fluorescence slope change [1] 137% | AC50 [6] 20.9 µM | AC50 [7] 23.5 µM

C#C[C@]1(O)CC[C@H]2[C@@H]3CCC4=CC(=O)CC[C@@H]4[C@H]3CC[C@@]21CC
inactive: fluorescence slope change [1] -2.5% | outcome [11] | outcome [12] | outcome [6] | outcome [13] | outcome [8] | outcome [14] | outcome [9]

CCCCc1oc2ccccc2c1C(=O)c1cc(I)c(OCCN(CC)CC)c(I)c1
inactive: period change [2] 0.145 h | inhibition [3] 0% | fluorescence ratio (interference) [4] 0.9 | z-score [5] -0.442 | outcome [10]
active: AC50 [11] 13.2 µM | AC50 [12] 7.43 µM | AC50 [6] 23.5 µM | AC50 [13] 1.05 µM | AC50 [15] 13.2 µM | AC50 [8] 23.5 µM | AC50 [14] 16.6 µM | IC50 [9] 23.5 µM

Cc1c(OCC(F)(F)F)ccnc1CS(=O)c1nc2ccccc2[nH]1 (stereo not drawn)
2: inclusion score [16]
inactive: period change [2] -0.035 h | inhibition [3] -2% | fluorescence ratio (interference) [4] 1 | z-score [5] 0.0966 | outcome [11] | outcome [13] | outcome [15] | outcome [7] | outcome [8] | outcome [9] | outcome [10]

CNC(=O)Oc1ccc2c(c1)[C@]1(C)CCN(C)[C@@H]1N2C
2: inclusion score [16]
inactive: period change [2] 0.16 h | inhibition [3] -2% | fluorescence ratio (interference) [4] 1 | outcome [10]

COc1cc2nc(N3CCN(C(=O)c4ccco4)CC3)nc(N)c2cc1OC
active: AC50 [13] 26.4 µM | AC50 [8] 14.8 µM
inactive: inhibition [3] -1% | fluorescence ratio (interference) [4] 0.9 | z-score [5] 0.105 | outcome [10]

CC(=O)OCC(=O)[C@@]12OC(C)(C)O[C@@H]1C[C@H]1[C@@H]3C[C@H](F)C4=CC(=O)C=C[C@]4(C)[C@@]3(F)[C@@H](O)C[C@@]12C
inactive: fluorescence slope change [1] 14.5% | outcome [12] | outcome [6] | outcome [15] | outcome [7] | outcome [8] | outcome [9]

Fc1ccc([C@@H]2CCNC[C@H]2COc2ccc3c(c2)OCO3)cc1
inactive: inhibition [3] -1% | fluorescence ratio (interference) [4] 0.9 | z-score [5] 0.222 | outcome [8] | outcome [10]

CC(=O)O[C@]1(C(C)=O)CC[C@H]2[C@@H]3C=C(C)C4=CC(=O)CC[C@]4(C)[C@H]3CC[C@@]21C
inactive: outcome [15] | outcome [8] | outcome [9]
active: AC50 [6] 11.8 µM | AC50 [13] 8.33 µM

OCCN(CCO)c1nc(N2CCCCC2)c2nc(N(CCO)CCO)nc(N3CCCCC3)c2n1
active: AC50 [12] 20.9 µM | AC50 [7] 18.6 µM
2: inclusion score [16]
inactive: period change [2] -0.245 h | inhibition [3] -2% | fluorescence ratio (interference) [4] 1 | outcome [6] | outcome [10]

Nc1nc2ccc(OC(F)(F)F)cc2s1
inactive: period change [2] 0.11 h | inhibition [3] -3% | fluorescence ratio (interference) [4] 0.9 | z-score [5] 1.45 | outcome [11] | outcome [12] | outcome [6] | outcome [15] | outcome [8] | outcome [10]
active: fluorescence slope change [1] 60.6% | IC50 [9] 20.9 µM

O=C(c1ccccc1)c1ccc2n1CCC2C(=O)O (stereo not drawn)
active: AC50 [12] 8.33 µM
2: inclusion score [16]
inactive: period change [2] -0.025 h | inhibition [3] -3% | fluorescence ratio (interference) [4] 1 | z-score [5] -0.0903 | outcome [11] | outcome [6] | outcome [13] | outcome [15] | outcome [7] | outcome [8] | outcome [14] | outcome [9] | outcome [10]

CCN(CC)CC(=O)Nc1c(C)cccc1C
inactive: period change [2] -0.265 h | inhibition [3] -3% | fluorescence ratio (interference) [4] 1 | z-score [5] 1.47 | outcome [10]
2: inclusion score [16]

COc1ccc2c(c1)c(CC(=O)O)c(C)n2C(=O)c1ccc(Cl)cc1
inactive: period change [2] 0.07 h | inhibition [3] -5% | fluorescence ratio (interference) [4] 1 | z-score [5] 0.68 | outcome [11] | outcome [7] | outcome [8] | outcome [14] | outcome [9]
active: fluorescence slope change [1] 95% | AC50 [12] 18.7 µM
2: inclusion score [16]

CC(=O)OCC(=O)[C@@]1(O)CC[C@H]2[C@@H]3CCC4=CC(=O)C=C[C@]4(C)[C@H]3[C@@H](O)C[C@@]21C
inactive: outcome [12] | outcome [6] | outcome [15] | outcome [7] | outcome [8] | outcome [14] | outcome [9]

C[C@@H]1C[C@H]2[C@@H]3CCC4=CC(=O)C=C[C@]4(C)[C@@]3(F)[C@@H](O)C[C@]2(C)[C@@]1(O)C(=O)CO
inactive: outcome [11] | outcome [15] | outcome [7] | outcome [14] | outcome [9]

O=C1N=C(O)CN1/N=C/c1ccc(-c2ccc([N+](=O)[O-])cc2)o1
active: fluorescence slope change [1] 54.9%
1.5: inclusion score [16]
